An excerpt weighted towards active compounds, which were near 4.9% of everything screened.
NLRP3 yeast inh = NALP3 inhibition in yeast; Yeast reconstituted NLRP3/ASC/caspase-1, beta-gal luminescence, 24 h; AID 2825; actives 0.39% (n = 330,000); inhibition, % at 10 µM;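 active = inhibition of 50% or more; inactive = inhibition below 50%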;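 also: plate controls were induced DMSO wells for no effect and uninduced yeast grown without galactose for full effect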
NALP1 yeast inh = inhibitors of NALP1 inflammasome in yeast | S. cerevisiae NALP1/ASC/caspase-1 growth, X-gal OD620, 72 h | inhibition, % at 10 µM | actives 0.61% (n = 280,000) | AID 2071; in the data active = inhibition mostly above about 24%, no sharp cut-off; inactive = mostly below about 32%
SKKanGAS inh = blocks kanamycin growth of S. pyogenes SKKanGAS strain | BacTiter-Glo, 6 h | inhibition, % at 7.5 µM | actives 1.3% (n = 300,000);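 active = mean replicate score, as percent of positive control median, at least 50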;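 also: strain carries kanamycin resistance gene driven by streptokinase promoter and grows in 40 µg/ml kanamycin; loss of luminescence reflects streptokinase promoter inhibition or plain growth inhibition; 0% = median of DMSO wells and 100% = positive control at its reference dose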
tim23-1 inh = tim23-1 yeast growth inhibition; S. cerevisiae tim23-1 growth, BacTiter-Glo luminescence, 24 h; inhibition, % at 20 µM; actives 1.3% (n = 330,000); AID 463212;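 active = growth inhibition of the mutant yeast at or above 50%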;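 also: temperature-sensitive mutant grown at 25 °C; plate controls were DMSO-treated mutant yeast for no effect and medium wells lacking yeast for full effect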
TIM10 inh = inhibits growth of TIM10 yeast strain; S. cerevisiae TIM10 strain growth, BacTiter-Glo luminescence, 24 h; inhibition, % at 10 µM; actives 1.4% (n = 330,000); AID 463195;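 active = inhibition of 40% or more at the single tested concentration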;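 also: wild-type TIM10 isogenic control strain grown at permissive 25 °C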
tim10-1 inh = growth inhibitors of tim10-1 mutant yeast | S. cerevisiae tim10-1 ts strain growth, BacTiter-Glo, 24 h | AID 463190 | inhibition, % at 20 µM | actives 2.2% (n = 330,000);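 active = inhibition of at least 40%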;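 also: mutant grown at 25 °C; 0% = DMSO wells with yeast and 100% = wells holding no yeast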
NALP3 yeast conf = confirmation of NALP3 inhibitors in yeast | shares compounds with NLRP3 yeast inh | yeast expressing human NALP3, luminescence | inhibition, % at 10 µM | actives 81% (n = 1,300) | AID 435006; in the data active = inhibition above about 48%
Casp1-ASC yeast = caspase-1-ASC yeast counter-screen hit; shares compounds with NLRP3 yeast inh; yeast expressing Caspase-1-ASC, luminescence counter screen; inhibition, % at 10 µM; actives 66% (n = 1,000); AID 488784
NALP3 retest = confirmation retest of NALP3 inhibitors in yeast; shares compounds with NLRP3 yeast inh; yeast expressing human NALP3, luminescence read-out; inhibition, % at 10 µM; actives 53% (n = 1,000); AID 488794
tim10-1 conf = tim10-1 yeast growth inhibition, confirmed; actives 56% (n = 7,400); shares compounds with tim10-1 inh; inhibition, % at 20 µM; S. cerevisiae tim10-1 ts strain growth, BacTiter-Glo, 24 h;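 active = inhibition of yeast growth at or above a set limit in either of two repeat tests at 20 µM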;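 also: tim10-1 mutant grown at permissive 25 °C to find synthetic lethal compounds; 0% = DMSO yeast wells and 100% = medium wells without yeast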
TIM10 conf = confirmation of TIM10 yeast growth inhibitors | shares compounds with TIM10 inh | S. cerevisiae tim10 strain growth, BacTiter-Glo luminescence, 24 h | inhibition, % at 10 µM | actives 63% (n = 4,600);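 active = inhibition of yeast growth at or above a set limit in either of two replicates at 10 µM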;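 also: this counterscreen used the strain with wild-type TIM10; 0% = yeast with DMSO and 100% = medium wells lacking yeast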
tim23-1 confirm = confirmation of tim23-1 mutant yeast growth inhibitors; shares compounds with tim23-1 inh; S. cerevisiae tim23-1 growth, BacTiter-Glo luminescence, 24 h; inhibition, % at 20 µM; actives 83% (n = 4,400); AID 463218;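 active = inhibition above about 39% in either of two replicate wells at 20 µM, limit read from the data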;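 also: temperature-sensitive tim23-1 mutant grown at 25 °C; 0% = DMSO wells with yeast and 100% = medium wells without yeast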
* marks the source's active call; other numbers are inactive results; ? = inconclusive; / = no result shown; + = active, no number; ! = a repeat was not active. Rule as the data show it, unless noted: active = inhibition above about 50%; inactive = the rest.

SMILES	NLRP3 yeast inh	NALP1 yeast inh	SKKanGAS inh	tim23-1 inh	TIM10 inh	tim10-1 inh	NALP3 yeast conf	Casp1-ASC yeast	NALP3 retest	tim10-1 conf	tim23-1 confirm	others
COc1cccc2cc(-c3ccnc(N)n3)oc12	25	10	-4	-1	17	3	/	/	/	/	/
CC(=O)c1cccc(NC(=O)NCc2ccc3c(c2)OCO3)c1	28	3	0	11	-2	8	/	/	/	/	/
Nc1ccc(C(=O)N/N=C2\CCCc3c2[nH]c2ccccc32)cc1	2	14	9	15	-24	4	/	/	/	/	/
O=C(CCS(=O)(=O)c1ccccc1)N(CCCN1CCOCC1)c1nc2c(F)cccc2s1	57*	/	12	-41	66*	34	72*	43	53*	/	/	TIM10 conf=70*
NNC(=O)c1ccc2nc(-c3ccc(Br)cc3)cn2c1	53*	39*	-3	-52	40*	-48	70*	/	/	/	/	TIM10 conf=30
O=c1c2ccc(Cl)cc2nc(-c2cccc(C(F)(F)F)c2)n1O	52*	2	97*	56*	27	33	63*	44	52*	/	48*
CSCc1c(C(=O)OCC(=O)c2ccc[nH]2)oc2ccccc12	51*	/	/	59*	67*	51*	68*	55*	42	19	74*	TIM10 conf=63*
CCN(CC(=O)Nc1cc(Cl)ccc1C)C(=O)c1cc([N+](=O)[O-])ccc1N1CCOCC1	9	/	-7	4	2	9	/	/	/	/	/
CC(OC(=O)CCOc1ccccc1)C(=O)Nc1ccc(Cl)cn1 (stereo not given)	20	3	0	32	21	34	/	/	/	/	/
Nc1nc(-c2ccc(Oc3ccccc3)cc2)cs1	97*	98*	-2	57*	7	11	57*	99*	99*	/	48*
COc1ccc(C(=O)NNC(=S)NC(=O)c2ccc(Cl)cc2)cc1	54*	/	79*	31	42*	18	58*	60*	58*	/	/	TIM10 conf=7
Cc1ccc(C(=O)NCCCNC(=O)c2ccco2)cc1C	4	19	2	6	-16	11	/	/	/	/	/
Cc1ccc(C(C[N+](=O)[O-])c2c(N)n(C)c(=O)n(C)c2=O)cc1 (stereo not given)	70*	+	0	54*	24	36	64*	78*	53*	/	64*
S=C(NCCc1ccccc1)Nc1ccc(Cl)cc1	41	22	6	36	21	11	/	/	/	/	/
COCCN(C(=O)COC(=O)c1ccc2[nH]c(C)c(C)c2c1)c1c(N)n(Cc2ccccc2)c(=O)[nH]c1=O	5	/	-8	5	4	-4	/	/	/	/	/
COc1cccc(NC(=O)c2cccs2)c1	68*	10	2	51*	66*	27	81*	71*	57*	/	75*	TIM10 conf=56*
CN1CCN(C(c2ccc(C(F)(F)F)cc2)c2cc(Cl)c3cccnc3c2O)CC1 (stereo not given)	39	27	104*	66*	53*	43*	/	/	/	36*	70*	TIM10 conf=26
CC(=C/c1ccccc1)/C=N/NC(=O)c1cccs1	56*	-8	-5	64*	35	-1	24	/	/	/	55*
N#Cc1ccc(-c2nc3cc(Cl)ccc3c(=O)n2O)cc1	63*	42*	30	50*	28	28	72*	51*	64*	/	56*
CC[C@@H]1C(c2ccccc2)=NN(c2ccccc2)[C@H]1C(=O)N1CCOC1=O	/	/	/	48	10	22	/	/	/	/	/
Cn1c2ccccc2c(=O)c2c(=O)n(C3CCCCC3)c(-c3cccs3)nc21	58*	10	60*	61*	34	43*	71*	55*	52*	36*	69*
O=[N+]([O-])c1ccc(S(=O)(=O)c2cccc(C(F)(F)F)c2)nc1	-12	/	6	46	75*	75*	/	/	/	74*	/	TIM10 conf=66*
O=C(NC1CCCC(C(F)(F)F)C1)c1ccc([N+](=O)[O-])o1 (stereo not given)	16	/	/	45	33	31	/	/	/	/	/
CN1/C(=C/C(=O)c2cccs2)Sc2ccccc21	78*	-2	-13	42	73*	22	81*	97*	93*	/	/	TIM10 conf=61*
Cc1oc(=O)cc(OCc2ccccc2)c1C	/	/	/	18	-10	-4	/	/	/	/	/
SMILES	NLRP3 yeast inh	NALP1 yeast inh	SKKanGAS inh	tim23-1 inh	TIM10 inh	tim10-1 inh	NALP3 yeast conf	Casp1-ASC yeast	NALP3 retest	tim10-1 conf	tim23-1 confirm	others
Cc1ccc(S(=O)(=O)NCCn2nc(C)cc2C)cc1	15	11	-1	-4	4	2	/	/	/	/	/
CC1(C)C([N+](=O)[O-])C(c2ccc(F)cc2)NC(c2ccc(F)cc2)C1[N+](=O)[O-] (stereo not given)	-2	13	7	36	23	37	/	/	/	/	/
O=C(Nc1cccc2nsnc12)c1cccs1	70*!	9	-3	61*!	69*!	16	89*	78*	61*	/	76*	TIM10 conf=58*
Cc1ccc(-c2cc([C@H]3[C@@H]4C=CCC[C@@]4(C)C(=O)N3Cc3ccccc3)ccc2F)cc1	-1	-5	?	13	13	24	/	/	/	/	/
CNC(=S)N/N=C/c1cc(Br)cc(Br)c1O	64*	54*	35	58*	35	25	34	/	/	/	54*
CSc1ccc(NC(=O)NCCCN2CCC(Cc3ccccc3)CC2)cc1	9	21	4	-16	-1	-5	/	/	/	/	/
COc1ccc(/C=C/C(=O)c2ccc(Cl)s2)cc1O	54*	-14	-2	69*	68*	53*	70*	50	31	54*	81*	TIM10 conf=44*
O=C1Nc2ccccc2/C1=C/c1ccccc1Cl	55*	12	-1	53*	32	36	69*	49	43	/	46*
Cn1nnc(NC(=S)NC(=O)c2cccc3ccccc23)n1	56*	13	-1	57*	8	53*	64*	71*	55*	2	30
Cc1nc2ccc(NC(=O)c3cccs3)cc2s1	65*	-4	27	48	46*	18	77*	62*	71*	/	/	TIM10 conf=27

Screens deposited in PubChem by several laboratories.
